High-throughput results as filed in PubChem BioAssay.
LYPLA1 counter: counter-screen for PME1 inhibitors: inhibitors of human LYPLA1 | O75608 | recombinant LYPLA1, FP-Rh probe fluorescence polarization | inhibition, % at 5.9 µM | hit rate 0.16% among 320,000 | AID 2174;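 active = inhibition above the mean of all tested compounds plus 3 SD, set per campaign, cut at about 14% in these data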;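 note: inhibitors block serine hydrolase probe labeling of LYPLA1 so polarization falls; 0% = enzyme with DMSO and 100% = wells lacking LYPLA1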
Target sequence (O75608 whole entry, looked up): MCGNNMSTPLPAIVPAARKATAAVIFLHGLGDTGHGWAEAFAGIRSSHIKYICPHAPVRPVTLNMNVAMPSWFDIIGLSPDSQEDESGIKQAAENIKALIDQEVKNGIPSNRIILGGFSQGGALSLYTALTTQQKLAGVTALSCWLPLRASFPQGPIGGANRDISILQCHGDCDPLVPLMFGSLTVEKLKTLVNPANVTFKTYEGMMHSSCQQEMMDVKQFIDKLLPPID
LYPLA2 inh: counter-screen for PME1 inhibitors: inhibitors of human LYPLA2; hit rate 0.38% among 320,000; inhibition, % at 5.9 µM; O95372; recombinant LYPLA2, FP-Rh probe fluorescence polarization;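 active = inhibition above the screen-wide mean plus 3 SD, limit set per campaign, cut at about 26% in these data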;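 note: 0% = LYPLA2 with DMSO and 100% = wells lacking LYPLA2 enzyme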
Target sequence (O95372 whole entry, looked up): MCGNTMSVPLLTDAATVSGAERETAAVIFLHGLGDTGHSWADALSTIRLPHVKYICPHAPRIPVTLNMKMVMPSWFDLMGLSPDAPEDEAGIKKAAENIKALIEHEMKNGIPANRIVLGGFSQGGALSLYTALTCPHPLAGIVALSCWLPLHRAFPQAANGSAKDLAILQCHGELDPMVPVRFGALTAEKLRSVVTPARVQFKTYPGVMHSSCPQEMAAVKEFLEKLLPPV
Fam108B counter: blocks mouse Fam108B hydrolase in RBBP9 counter-screen; hit rate 0.33% among 300,000; recombinant Fam108B, FP-Rh probe fluorescence polarization; inhibition, % at 9.51 µM;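 active = inhibition above the screen mean inhibition plus 3 SD, computed separately per campaign, cut at about 18% in these data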;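 note: inhibitors lower polarization as less probe binds the enzyme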
PME-1 primary: blocks human protein phosphatase methylesterase 1; Q9Y570; inhibition, % at 5.9 µM; hit rate 0.53% among 320,000; recombinant PME-1, FP-Rh probe fluorescence polarization; AID 2130;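 active = inhibition above the campaign mean of all compounds plus 3 SD, cut at about 26% in these data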;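 note: competitive labeling of PME-1 active site by serine hydrolase directed probe; 0% = PME-1 with DMSO and 100% = wells lacking PME-1 enzyme; inhibitors block probe labeling so polarization falls and inhibition rises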
PREPL inhibitor: inhibits the human prolyl oligopeptidase-like enzyme; AID 2751; hit rate 0.68% among 320,000; recombinant PREPL, fluorescence polarization activity-based probe; inhibition, % at 5.96 µM; in the data active = inhibition above about 43%;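 note: 0% = enzyme with DMSO and 100% = wells lacking enzyme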
LYPLA2 confirm: LYPLA2 (human) inhibition, confirmation counter-screen. shares compounds with LYPLA2 inh. recombinant LYPLA2, FP-Rh probe fluorescence polarization. inhibition, % at 5.9 µM. hit rate 72% among 1,100;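 active = mean inhibition across replicates above the hit cutoff set in the primary screen, cut at about 26% in these data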;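 note: blocked labeling of the enzyme by serine hydrolase FP-Rh probe lowers polarization; 0% = enzyme with DMSO and 100% = wells lacking LYPLA2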
LYPLA2 ABPP: blocks human acyl-protein thioesterase 2 in gel ABPP | rhLYPLA2 in mouse brain proteome, gel ABPP FP-Rh | hit rate 30% among 150 | inhibition, % at 20 µM | shares compounds with LYPLA2 inh;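 active = inhibition of LYPLA2 enzyme probe labeling above about 50%, limit read from the data; inactive = inhibition below that limit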;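 note: loss of FP-Rh probe labeling of the LYPLA2 gel band measured as band density; 0% = DMSO only control band and 100% = blank gel background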
An asterisk follows results filed as active; nt = not tested or not shown. Rows were chosen to be rich in hits. Some 1.3% of all compounds tested hit in one or more screens of this group.

SMILES	LYPLA1 counter	LYPLA2 inh	Fam108B counter	PME-1 primary	PREPL inhibitor	LYPLA2 confirm	others
Cc1ccc(Cl)cc1N1CCN(C(=O)CCCn2c(=O)c3cccn3c3cccnc32)CC1	7	38*	-10	3	-25	34*
Cc1cc2c(SCC(=O)NC3CCCC3)ncnc2s1	1	-5	2	-5	-3	nt
Cc1nn(-c2ccccc2)c(C)c1C(=O)OCC(=O)Nc1ccccc1	3	39*	nt	5	4	25
COc1ccc2nc(/C=N/NC(=O)[C@@H]3CCCN3C(=O)OC(C)(C)C)ccc2c1	2	3	3	-3	38	nt
CC(=O)c1ccc(N2CCN(C(=O)c3noc4c3CSc3ccccc3-4)CC2)cc1	6	44*	1	0	23	17
Cc1coc2c1C(=O)C(=O)c1c-2ccc2c1CCCC2(C)C	5	35*	8	8	10	56*
O=[N+]([O-])c1cccnc1SCc1ccccc1	1	38*	4	6	-1	49*
COc1ccc(N2CCN(CCCNC(=O)c3cc4sccc4n3C)CC2)cc1	4	33*	1	-1	24	32*
COCCCNC1=C(Cl)C(=O)c2ccccc2C1=O	0	-2	2	3	5	nt
O=[N+]([O-])c1ccc(Oc2cccc(C(F)(F)F)c2)nc1	1	41*	3	-3	3	75*	LYPLA2 ABPP=47
O=C(Nc1cc(S(=O)(=O)N2CCCCC2)ccc1N1CCOCC1)c1cc(=O)[nH]c2ccccc12	-2	32*	1	3	0	27*
COc1ccc(N2CCN(C(=O)C3CCN(S(=O)(=O)c4ccccc4)CC3)CC2)cc1	-2	38*	2	19	4	44*
Cc1ccc(NC(=O)Cn2cnc3sc(C(=O)NCc4ccco4)c(C)c3c2=O)cc1Cl	-7	23	1	-4	-21	nt
Cc1cccn2c(=O)c3cc(C(=O)NC4CCCC4)sc3nc12	-4	-2	1	0	-15	nt
CCCCCCCCCC(=O)Nn1cnc2ccccc2c1=O	2	71*	-1	-2	-1	75*	LYPLA2 ABPP=52*
O=C(C1CCN(S(=O)(=O)c2ccccc2)CC1)N1CCN(c2ccccc2)CC1	1	10	5	21	2	nt
CCOC(=O)c1ccc(NC(=O)c2cc(F)c(F)cc2Cl)cc1	-1	5	-5	1	5	nt
CN1C(=O)c2cccc3c(Cl)ccc(c23)C1=O	1	3	1	2	1	nt
COc1cccc(CNC(=O)C2CCC(CNS(=O)(=O)c3cccc4nsnc34)CC2)c1 (centres undefined)	1	26*	0	-3	-2	46*
O=C1C(Cc2ccccc2)Nc2ncnc(N3CCCCC3)c2N1Cc1ccc(Cl)cc1 (centres undefined)	-3	-1	2	-1	2	nt
O=C(O)c1ccccc1Sc1ncnc2sc3c(c12)CCC3	-3	-8	0	-7	5	nt
COc1ccc2nc3cccc(OC)c3nc2c1	0	4	8	-3	4	nt
COc1cccc(N=Nc2c(=O)[nH]n3c(=O)cc(C)[nH]c23)c1	2	-14	2	13	0	nt
C=C(C)CSc1[nH]c(=O)cc(C)c1C#N	-2	-1	3	1	-1	nt
CC1CCCC(C)N1C(=O)COC(=O)c1cncc(Br)c1 (centres undefined)	nt	nt	nt	nt	17	nt
SMILES	LYPLA1 counter	LYPLA2 inh	Fam108B counter	PME-1 primary	PREPL inhibitor	LYPLA2 confirm	others
COc1cc(-c2[nH]ncc2CN2CCN(c3cccc(C)n3)CC2)cc(OC)c1OC	0	-4	3	-2	21	nt
O=C(CSC(=S)N1CCCC1)N/N=C/c1c(O)[nH]c(=S)[nH]c1=O	nt	nt	nt	nt	17	nt
O=[N+]([O-])c1ccc(Sc2ccccc2Cl)nc1	4	45*	3	-1	15	48*
COc1ccc(N2CCN(Cc3nc(-c4ccccc4)no3)CC2)cc1	6	26*	0	-5	20	16
O=C(c1ccc(N2CCNCC2)cc1)c1cccnc1	4	26*	-2	2	7	9
O=C(Nc1cccs1)Nc1c(F)c(F)c(F)c(F)c1F	4	29*	0	7	12	30*
O=C(NCCN1CCN(c2cccc(Cl)c2)CC1)Nc1ccccc1	4	12	1	7	0	nt
O=C(CCNS(=O)(=O)c1cccs1)N1CCN(c2cccc(C(F)(F)F)c2)CC1	5	37*	nt	2	2	28*
CCOC(=O)N1CCN(C(c2ccc(C(C)C)cc2)c2sc3nc(C)nn3c2O)CC1 (centres undefined)	-1	69*	-9	-12	-13	67*
Cc1ccc(NC(=O)CCC(=O)OCC(=O)c2ccc(Oc3ccc([N+](=O)[O-])cc3)cc2)cc1C	2	36*	3	4	-1	19
O=C(NCCNc1ccc([N+](=O)[O-])cc1C(F)(F)F)c1ccccc1F	-7	27*	-6	-5	3	26
COc1cc(/C=N/NC(=O)Cc2ccccc2)ccc1Oc1ccc([N+](=O)[O-])cc1[N+](=O)[O-]	-4	40*	-10	6	20	31*
O=C(CNc1ccc(Br)cc1)Nc1ccc(S(=O)(=O)N2CCCC2)cc1	-6	29*	nt	4	-12	19
O=C(NCC1CCCO1)c1cncc(Br)c1 (centres undefined)	0	-1	6	-4	22	nt
Cc1cc(NC(=O)CC2(CC(=O)O)CCCC2)n(C)n1	-1	5	1	-4	-3	nt
O=C(O)CCCCCN1C(=O)c2ccc(C(=O)O)cc2C1=O	0	3	4	2	1	nt
O=C(NCC(=O)N1CCN(C/C=C/c2ccccc2)CC1)c1ccc(OC(F)F)cc1	1	35*	nt	-1	23	32*
Cn1c(=O)cc(OCC(=O)N2CCN(c3cccc(C(F)(F)F)c3)CC2)c2ccccc21	3	33*	-5	-1	-24	62*	LYPLA2 ABPP=15
COc1ccc(CCN2C(=O)CC(NNc3ccc([N+](=O)[O-])cc3)C2=O)cc1OC (centres undefined)	1	51*	-2	5	1	54*	LYPLA2 ABPP=17
